Results: the supplement of paper PMC6555819

What follows are sequences tested on RXRa homodimer (NR concentration 180 nM) (assay: PBM binding z-score (relative to random genomic background probes); higher = stronger binding; sequences stand for … in GC…GCGATTGACAGCGTAGAATGAAGG).
Procedure, shortened: (§1)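 Each nuclear receptor dimer, without ligand, was incubated for 1 h on custom Agilent 4×180K protein-binding microarrays. Binding was detected with antibodies against each partner (one per run), and scanned fluorescence was regression-normalized. The binding z-scores are referenced to random human genomic background probes.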

Compared with CTGAGTAGGTTACGAGGGGGCATTCAGTGCGAAT, TCGAGTAGTTTACGGGGGCATTCAGGGATGAAGA is lower in PBM binding z-score: 1.72 for the first, 1.48 for the second.

Compared with CTCTGTAGGTTAAGGGGGTCATTCAGTTTGAAAG, CTATGTAGGTTAAGGGGGGCATTCAGTTTGAAAG is lower in PBM binding z-score: 5.91 for the first, 2.76 for the second.

Compared with CTATGCAGGTTAAGGGGGTCATTCAGTTTGAAAG, CCGAGTAGGTTACGAGAGGGCATTCAGTGCGAAT is lower in PBM binding z-score: 6.2 for the first, 1.39 for the second.

Going from CTATGTAGGTTAAGGGGGTCGTTCAGTTTGAAAG to CTATGTCGGTTAAGGGGGTCATTCAGTTTGAAAG, the PBM binding z-score rises from 2.93 to 5.04.

First: TCGAGGAGGTTACGGGGGCATTCAGGGATGAAGA
Second: TCGAGTAGGTTACAGGGGCATTCAGGGATGAAGA
The PBM binding z-score of the first is higher: 4.12 for the first, 1.29 for the second.

First: TCGAGTAGGTTACGGGGGCATTTAGGGATGAAGA
Second: CTATCTAGGTTAAGGGGGTCATTCAGTTTGAAAG
The PBM binding z-score of the first is lower: 2.73 for the first, 5.74 for the second.

Going from CTATGTAGGTTAAGGGGGTCATTCAATTTGAAAG to CCGAGTTGGTTACGAGGGGGCATTCAGTGCGAAT, the PBM binding z-score falls from 5.5 to 1.02.

Compared with CTATGTATGTTAAGGGGGTCATTCAGTTTGAAAG, TCGAGTAGGTTACCGGGGCATTCAGGGATGAAGA is lower in PBM binding z-score: 5.44 for the first, 0.997 for the second.

Compared with TCTAGTAGGTTACGGGGGCATTCAGGGATGAAGA, TCGAGTAGGTTACGGGGCCATTCAGGGATGAAGA is lower in PBM binding z-score: 3.28 for the first, 1.06 for the second.

First: CCGGGTAGGTTACGAGGGGGCATTCAGTGCGAAT
Second: TCGAGTAGGTTACGGGGGCATTCAAGGATGAAGA
The PBM binding z-score of the first is lower: 2.35 for the first, 2.9 for the second.

Compared with CTAAGTAGGTTAAGGGGGTCATTCAGTTTGAAAG, TCGAGTAGCTTACGGGGGCATTCAGGGATGAAGA is lower in PBM binding z-score: 5.62 for the first, 1.12 for the second.

First: TCGAGTAGGTTACGGGGGCATTCACGGATGAAGA
Second: CTATGTAAGTTAAGGGGGTCATTCAGTTTGAAAG
The PBM binding z-score of the first is lower: 3.16 for the first, 5.16 for the second.

Compared with CTATGTAGGTTATGGGGGTCATTCAGTTTGAAAG, TCGAGTAGGTTACGGGGGCATTCCGGGATGAAGA is lower in PBM binding z-score: 6.38 for the first, 2.87 for the second.

Compared with CTATGTAGGTTAAGGGGGTCATTCACTTTGAAAG, TCGAGTAGGTTATGGGGGCATTCAGGGATGAAGA is lower in PBM binding z-score: 5.85 for the first, 2.1 for the second.

First: CCGAGTAGGATACGAGGGGGCATTCAGTGCGAAT
Second: CTATGTAGGTTAAGGGGGTCATTCAGTTTGAAAG
The PBM binding z-score of the first is lower: 0.919 for the first, 6.26 for the second.

Going from TCGAGTAGGTTACGGGGGCGTTCAGGGATGAAGA to TCGAGTAGGTTACGGGGGCATTAAGGGATGAAGA, the PBM binding z-score rises from 2.05 to 2.56.

Going from CCGAGTAGGTTATGAGGGGGCATTCAGTGCGAAT to CCGAGTAGCTTACGAGGGGGCATTCAGTGCGAAT, the PBM binding z-score falls from 1.95 to 0.627.

Compared with TCGAGTAGGTTACGGGGGTATTCAGGGATGAAGA, CCGTGTAGGTTACGAGGGGGCATTCAGTGCGAAT is higher in PBM binding z-score: 2.06 for the first, 2.46 for the second.

Going from CTATGTAGGGTAAGGGGGTCATTCAGTTTGAAAG to CTATGTAGGTTAAGGGTGTCATTCAGTTTGAAAG, the PBM binding z-score falls from 5.44 to 1.35.

In the case of CCTAGTAGGTTACGAGGGGGCATTCAGTGCGAAT, the PBM binding z-score was 2.43.

These sequences were tested on THRa:RXRa (NR concentration 90 nM, RXRa partner concentration 90 nM) in the same assay as above.
Procedure, shortened: as §1

Compared with CTGAGTAGGTTACGAGGGGGCATTCAGTGCGAAT, TCGAGTAGTTTACGGGGGCATTCAGGGATGAAGA is lower in PBM binding z-score: 3.67 for the first, 3.55 for the second.

Going from CTCTGTAGGTTAAGGGGGTCATTCAGTTTGAAAG to CTATGTAGGTTAAGGGGGGCATTCAGTTTGAAAG, the PBM binding z-score falls from 3.86 to 3.12.

First: CTATGCAGGTTAAGGGGGTCATTCAGTTTGAAAG
Second: CCGAGTAGGTTACGAGAGGGCATTCAGTGCGAAT
The PBM binding z-score of the first is higher: 3.91 for the first, 3.76 for the second.

Compared with CTATGTAGGTTAAGGGGGTCGTTCAGTTTGAAAG, CTATGTCGGTTAAGGGGGTCATTCAGTTTGAAAG is higher in PBM binding z-score: 2.7 for the first, 3.9 for the second.

Compared with TCGAGGAGGTTACGGGGGCATTCAGGGATGAAGA, TCGAGTAGGTTACAGGGGCATTCAGGGATGAAGA is lower in PBM binding z-score: 4.31 for the first, 2.65 for the second.

First: TCGAGTAGGTTACGGGGGCATTTAGGGATGAAGA
Second: CTATCTAGGTTAAGGGGGTCATTCAGTTTGAAAG
The PBM binding z-score of the first is higher: 4.01 for the first, 3.91 for the second.

First: CTATGTAGGTTAAGGGGGTCATTCAATTTGAAAG
Second: CCGAGTTGGTTACGAGGGGGCATTCAGTGCGAAT
The PBM binding z-score of the first is higher: 3.97 for the first, 2.46 for the second.

Going from CTATGTATGTTAAGGGGGTCATTCAGTTTGAAAG to TCGAGTAGGTTACCGGGGCATTCAGGGATGAAGA, the PBM binding z-score falls from 3.91 to 2.25.

First: TCTAGTAGGTTACGGGGGCATTCAGGGATGAAGA
Second: TCGAGTAGGTTACGGGGCCATTCAGGGATGAAGA
The PBM binding z-score of the first is higher: 4.01 for the first, 2.47 for the second.

First: CCGGGTAGGTTACGAGGGGGCATTCAGTGCGAAT
Second: TCGAGTAGGTTACGGGGGCATTCAAGGATGAAGA
The PBM binding z-score of the first is lower: 3.94 for the first, 4.28 for the second.

Compared with CTAAGTAGGTTAAGGGGGTCATTCAGTTTGAAAG, TCGAGTAGCTTACGGGGGCATTCAGGGATGAAGA is lower in PBM binding z-score: 3.64 for the first, 3.35 for the second.

Compared with TCGAGTAGGTTACGGGGGCATTCACGGATGAAGA, CTATGTAAGTTAAGGGGGTCATTCAGTTTGAAAG is higher in PBM binding z-score: 2.86 for the first, 3.78 for the second.

Compared with CTATGTAGGTTATGGGGGTCATTCAGTTTGAAAG, TCGAGTAGGTTACGGGGGCATTCCGGGATGAAGA is lower in PBM binding z-score: 3.9 for the first, 3.7 for the second.

Going from CTATGTAGGTTAAGGGGGTCATTCACTTTGAAAG to TCGAGTAGGTTATGGGGGCATTCAGGGATGAAGA, the PBM binding z-score rises from 3.53 to 3.99.

Compared with CCGAGTAGGATACGAGGGGGCATTCAGTGCGAAT, CTATGTAGGTTAAGGGGGTCATTCAGTTTGAAAG is higher in PBM binding z-score: 1.97 for the first, 3.95 for the second.

Going from TCGAGTAGGTTACGGGGGCGTTCAGGGATGAAGA to TCGAGTAGGTTACGGGGGCATTAAGGGATGAAGA, the PBM binding z-score falls from 3.24 to 2.83.

Compared with CCGAGTAGGTTATGAGGGGGCATTCAGTGCGAAT, CCGAGTAGCTTACGAGGGGGCATTCAGTGCGAAT is lower in PBM binding z-score: 3.88 for the first, 1.8 for the second.

Going from TCGAGTAGGTTACGGGGGTATTCAGGGATGAAGA to CCGTGTAGGTTACGAGGGGGCATTCAGTGCGAAT, the PBM binding z-score rises from 2.99 to 4.03.

Compared with CTATGTAGGGTAAGGGGGTCATTCAGTTTGAAAG, CTATGTAGGTTAAGGGTGTCATTCAGTTTGAAAG is lower in PBM binding z-score: 3.99 for the first, 1.04 for the second.

CCTAGTAGGTTACGAGGGGGCATTCAGTGCGAAT showed a PBM binding z-score of 3.91.
